Experimental data as given in PubChem BioAssay (NCATS).
Inconclusive results are not listed. Entries that show only a call come without a potency. Active and inactive are the calls of the source. Calls come from the whole dose curve; as a rule, active = well fitted curve in the direction sought with a large enough effect; inconclusive = small, poorly fitted or top-dose-only effect, or another doubt; inactive = no such curve, though single readings can be large; an effect the other way counts as inactive or inconclusive.

Tests used:
[1] = qHTS of pediatric cancer cell lines to identify multiple opportunities for drug repurposing: Primary screen for DAOY cells (AID 1347090); note: nearly all actives have a fitted effect of over 55% in size
How it was run: (§1)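 Cell viability, CellTiter-Glo luminescence; 500-1,000 cells/well, 8- or 11-point titration, 48 h compound exposure at 37 degrees C, 5% CO2. Controls: DMSO neutral, bortezomib 2.3 µM final as positive.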

[2] = qHTS of pediatric cancer cell lines to identify multiple opportunities for drug repurposing: Primary screen for SJ-GBM2 cells (AID 1347091)
How it was run: as §1

[3] = qHTS of pediatric cancer cell lines to identify multiple opportunities for drug repurposing: Primary screen for BT-37 cells (AID 1347094)
How it was run: (§2)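 Cells plated at 500-1,000/well in growth medium, compounds added after 5 h. MIPE tested at 11 points (from 0.78 nM), NPC at 8 points (from 0.59 nM). CellTiter-Glo luminescence after 48 h; concentration-response curves from primary screen.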

[4] = qHTS of pediatric cancer cell lines to identify multiple opportunities for drug repurposing: Primary screen for NB-EBc1 cells (AID 1347095)
How it was run: as §2

[5] = qHTS of pediatric cancer cell lines to identify multiple opportunities for drug repurposing: Primary screen for U-2 OS cells (AID 1347096); note: nearly all actives have a fitted effect of over 50% in size
How it was run: (§3)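 Cells (500-1,000/well) rested 5 h, then received compounds for 48 h; metabolically active cells were measured by CellTiter-Glo luminescence. Final concentrations spanned up to 46 µM (MIPE, 11-point) or 0.59 nM-46 µM (NPC, 8-point) in primary screens, 11-point in follow-ups.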

[6] = qHTS of pediatric cancer cell lines to identify multiple opportunities for drug repurposing: Primary screen for Saos-2 cells (AID 1347097); note: nearly all actives have a fitted effect of over 40% in size
How it was run: as §2

[7] = qHTS of pediatric cancer cell lines to identify multiple opportunities for drug repurposing: Primary screen for SK-N-SH cells (AID 1347098); note: nearly all actives have a fitted effect of over 65% in size
How it was run: as §3

[8] = qHTS of pediatric cancer cell lines to identify multiple opportunities for drug repurposing: Primary screen for SK-N-MC cells (AID 1347093)
How it was run: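 Metabolically active cells were quantified by ATP-dependent luminescence (CellTiter-Glo, 15 min at room temperature) following 48 h treatment. Cells had been plated at 500-1,000 per well and settled for 5 h beforehand.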

[9] = qHTS of pediatric cancer cell lines to identify multiple opportunities for drug repurposing: Primary screen for NB1643 cells (AID 1347099); note: nearly all actives have a fitted effect of over 50% in size
How it was run: as §2

[10] = qHTS of pediatric cancer cell lines to identify multiple opportunities for drug repurposing: Primary screen for A673 cells (AID 1347092); note: nearly all actives have a fitted effect of over 45% in size
How it was run: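 Titration-based qHTS on A673 cells: MIPE compounds spanned 11 points (0.78 nM to 46 µM final), NPC compounds 8 points (0.59 nM to 46 µM final). Viability after 48 h was measured by ATP luminescence.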
Potency is the fitted concentration of half-maximal effect.

Row | Structure (SMILES) | Potency [1] | Potency [2] | Potency [3] | Potency [4] | Potency [5] | Potency [6] | Potency [7] | Potency [8] | Potency [9] | Potency [10]
1 | COc1cc2nccc(Oc3ccc(NC(=O)Nc4cc(C)on4)c(Cl)c3)c2cc1OC | 5.9 µM (active) | 14.8 µM (active) | 24.3 µM (active) | 13.2 µM (active) | 18.7 µM (active) | 14.8 µM (active) | 19.2 µM (active) |  |  | 
2 | CN1CCN2c3ncccc3Cc3ccccc3C2C1 (stereo not drawn) | inactive | inactive | inactive | inactive | inactive |  | inactive | inactive | inactive | 
3 | Cn1cc(-c2ccc3nnc(Sc4ccc5ncccc5c4)n3n2)cn1 | 11.8 µM (active) | 0.0118 µM (active) | inactive | inactive | inactive |  | inactive |  | inactive | 
4 | Cc1ccccc1-n1c(Cn2nc(-c3cccc(O)c3)c3c(N)ncnc32)nc2cccc(C)c2c1=O | 1.18 µM (active) | 0.0166 µM (active) | 0.0544 µM (active) | 0.0743 µM (active) |  | 0.059 µM (active) |  | 0.0418 µM (active) | 0.833 µM (active) | 
5 | Cc1cc2nc3c(=O)[nH]c(=O)nc-3n(CC(O)C(O)C(O)CO)c2cc1C (stereo not drawn) | inactive | inactive | inactive | inactive | inactive | inactive |  | 29.6 µM (active) | 23.5 µM (active) | 
6 | CO[C@H]1/C=C\O[C@@]2(C)Oc3c(C)c(O)c4c(O)c(c5c(nc6cc(C)ccn65)c4c3C2=O)NC(=O)C(C)=CC=C[C@H](C)[C@H](O)[C@@H](C)[C@@H](O)[C@@H](C)[C@H](OC(C)=O)[C@H]1C | inactive | inactive | inactive | inactive |  |  | inactive |  |  | 
7 | O=c1cc(-c2ccc(O)c(O)c2)oc2cc(O)cc(O)c12 | inactive | inactive | inactive | inactive | inactive | inactive |  |  |  | 
8 | Cc1cn([C@@H]2C[C@@H](O)[C@H](CO)O2)c(=O)[nH]c1=O | inactive | inactive | inactive | inactive |  | inactive | inactive |  | inactive | 
9 | CC[C@H](C=C[C@@H](C)[C@H]1CC[C@H]2[C@@H]3CC=C4C[C@@H](O)CC[C@]4(C)[C@@H]3CC[C@]12C)C(C)C | inactive | inactive | inactive | inactive | inactive | inactive | inactive |  | inactive | 
10 | CCNC(=O)Nc1ccc(Oc2ncnc(N)c2C=NOC)cc1Cl | inactive | 5.26 µM (active) | inactive | 2.64 µM (active) | inactive |  | inactive | 4.69 µM (active) | inactive | 
11 | COc1ccc(C=CC(=O)Nc2ccccc2C(=O)O)cc1OC | inactive | inactive | inactive | inactive | inactive |  |  |  | 5.9 µM (active) | 
12 | CNC(=O)c1cc(COc2nnc(Nc3ccc(Cl)cc3)c3ccoc23)ccn1 | 23.5 µM (active) | 20.9 µM (active) |  | 23.5 µM (active) |  | 18.7 µM (active) | inactive | 23.5 µM (active) |  | 
13 | CC(C)(C)c1nc(-c2cccc(NS(=O)(=O)c3c(F)cccc3F)c2F)c(-c2ccnc(N)n2)s1 | 18.7 µM (active) | inactive | inactive | inactive |  | inactive | inactive | 0.59 µM (active) | 18.7 µM (active) | 
14 | Cc1cccc2c1CC[C@H](CN1CCC(c3c(Cl)cccc3Cl)CC1)C[C@@H]2O | inactive | inactive |  | inactive |  |  | inactive | 9.35 µM (active) | inactive | 
15 | C=CCc1cccc(C=NNC(=O)CN2CCN(Cc3ccccc3)CC2)c1O | 18.7 µM (active) | 6.62 µM (active) | 9.68 µM (active) | 5.9 µM (active) |  | 5.9 µM (active) | 9.61 µM (active) | 11.8 µM (active) |  | 
16 | COc1nc(C)cnc1NS(=O)(=O)c1cccnc1-c1ccc(-c2nnco2)cc1 | inactive | inactive | inactive | inactive | inactive | inactive |  | inactive | inactive | 
17 | CCOC(=O)[C@H]1O[C@H]1C(=O)N[C@@H](CC(C)C)C(=O)NCCC(C)C | inactive | inactive | inactive | inactive | inactive |  | inactive |  |  | 
18 | CN(C)CCCNC(=O)c1ccc(-c2cc(O)c3ncccc3c2)cc1 | inactive | inactive |  |  | inactive |  |  | inactive |  | 
19 | CN1c2ccccc2C(=O)N2CCc3c([nH]c4ccccc34)C21 (stereo not drawn) | inactive | inactive | inactive | inactive | inactive |  |  | 10.5 µM (active) | 13.2 µM (active) | 
20 | Cc1ccc2c(c1)c1c(n2CCc2ccc(C)nc2)CCN(C)C1 | inactive | inactive | inactive | inactive | inactive | inactive |  |  |  | 
21 | COC(=O)Nc1ccc(-c2nc(N3CCOCC3)c3cnn(C4CCN(C(=O)OC)CC4)c3n2)cc1 | 1.87 µM (active) | 4.69 µM (active) | 0.122 µM (active) | 0.0083 µM (active) |  | 2.96 µM (active) | 0.0192 µM (active) |  |  | 

Row | Structure (SMILES) | Potency [1] | Potency [2] | Potency [3] | Potency [4] | Potency [5] | Potency [6] | Potency [7] | Potency [8] | Potency [9] | Potency [10]
22 | CC(C)n1c(C=C[C@H](O)C[C@H](O)CC(=O)O)c(-c2ccc(F)cc2)c2ccccc21 | 1.87 µM (active) | 9.35 µM (active) | 19.3 µM (active) |  | 14.8 µM (active) | 1.87 µM (active) | 6.81 µM (active) | 11.8 µM (active) |  | 
23 | CCCCC(C)(C)[C@H](O)C=C[C@H]1[C@H](O)CC(=O)[C@H]1CC=CCCCC(=O)O | inactive | inactive |  | 5.26 µM (active) | inactive | inactive | inactive | 20.9 µM (active) | inactive | 
24 | FC(F)(F)c1ccc(C=Cc2nc(COc3ccc(CCCCn4ccnn4)cc3)co2)cc1 | 0.0187 µM (active) | 0.0037 µM (active) | 0.0109 µM (active) |  | inactive | 0.0332 µM (active) |  | 0.0093 µM (active) |  | 
25 | CCN(CCO)CCCOc1ccc2c(Nc3cc(CC(=O)Nc4cccc(F)c4)[nH]n3)ncnc2c1 | inactive | 0.166 µM (active) |  |  | inactive | inactive |  | 0.209 µM (active) |  | 
26 | Cn1c(=O)c(-c2c(Cl)cccc2Cl)cc2cnc(Nc3cccc(C(=O)O)c3)nc21 | 0.372 µM (active) | 0.526 µM (active) | inactive | 1.32 µM (active) |  | 0.743 µM (active) | inactive | 0.0935 µM (active) | inactive | 
27 | CNC(=O)c1ccc2c(C(=Nc3cccc(CN(C)C)c3)c3ccccc3)c(O)[nH]c2c1 | inactive |  |  |  |  |  | 21.5 µM (active) | 23.5 µM (active) | 16.6 µM (active) | 11.8 µM (active)
28 | C[C@H]1O[C@@H](n2cc(F)c(=O)[nH]c2=O)[C@H](O)[C@H]1O | inactive | inactive |  | 4.69 µM (active) |  | inactive |  |  | 18.7 µM (active) | 
29 | COC1CCC(C(=O)c2ccc3nc4c(cc3c2)CCCO4)CC1 (stereo not drawn) | inactive | 18.7 µM (active) |  |  | inactive |  |  |  |  | 
30 | C=CC(=O)Nc1cccc(Sc2nc(Nc3ccc(N4CCN(C)CC4)cc3)ncc2Cl)c1 | 2.35 µM (active) |  |  | 9.35 µM (active) |  |  | 27.1 µM (active) | 2.64 µM (active) |  | 1.48 µM (active)
31 | N#Cc1ccc(Oc2ccc3c(c2)COB3O)cc1 | inactive |  |  |  | inactive | inactive |  | 14.8 µM (active) |  | inactive
32 | Cc1ccccc1C(C(=O)NC1CCCCC1)N(C(=O)CNc1ccc(C#N)cc1)c1cccc(F)c1 (stereo not drawn) | inactive |  |  | 23.5 µM (active) | inactive | 18.7 µM (active) | inactive | inactive | inactive | inactive
33 | O=C(CO)N1CCC(c2[nH]nc(-c3ccc(Cl)cc3)c2-c2ccncn2)CC1 | inactive |  |  | inactive | inactive |  | inactive | inactive |  | inactive
34 | Nc1[nH]nc2nnc(-c3c(-c4ccccc4)nn4ccccc34)cc12 | 2.96 µM (active) |  | 2.73 µM (active) | 3.32 µM (active) |  | 9.35 µM (active) | 4.29 µM (active) | 0.0332 µM (active) | 1.87 µM (active) | 1.48 µM (active)
35 | O=C(CC12CC3CC(CC(C3)C1)C2)Nc1cccc2nc(NCCNCCO)ccc12 | 9.35 µM (active) |  | inactive |  | inactive |  | 24.1 µM (active) | 1.87 µM (active) |  | 18.7 µM (active)
36 | CC(C)CNc1ccnc(NCc2csc(-c3ccccc3)n2)n1 | 18.7 µM (active) |  |  |  |  |  |  | 10.5 µM (active) |  | 11.8 µM (active)
37 | Cc1cnc(CNC(=O)c2c(=O)c3ccc(N4CCCN(C)CC4)nc3n3c2sc2ccccc23)cn1 | inactive |  |  | 6.45 µM (active) | inactive | inactive |  |  |  | inactive
38 | C[C@H]1COC2=C1C(=O)C(=O)c1c2ccc2c1CCCC2(C)C | inactive | 20.9 µM (active) |  |  | inactive | 5.9 µM (active) | inactive |  |  | 
39 | CN1CCN(c2cccc(Nc3nc4c(-c5ccc(S(C)(=O)=O)cc5)cccn4n3)c2)CC1 | inactive |  |  | inactive | inactive | 18.7 µM (active) |  | 1.48 µM (active) |  | 9.35 µM (active)
40 | O=C1C(c2c(O)[nH]c3ccccc23)=Nc2ccccc21 | 0.59 µM (active) |  |  |  | inactive |  |  | 0.118 µM (active) |  | 0.59 µM (active)
41 | CCOC(=O)c1c(CSc2ccccc2)n(C)c2cc(Br)c(O)c(CN(C)C)c12 | inactive |  |  | inactive |  |  |  |  |  | inactive
42 | Cc1nc(C(=O)NCC(=O)O)c(O)c2ccc(Oc3ccccc3)cc12 | inactive | inactive | inactive |  | inactive |  | inactive |  | inactive | 
